# Measurements published in PubChem BioAssay AID1578 (Sanford-Burnham Center for Chemical Genomics, 2009).
# The whole screen tested about 290,000 compounds, of which about 3,000 (1%) were called active. The list comes from a sample in which actives are over-represented; it also holds similar structures and randomly drawn compounds. Values without a mark were called inactive. Rule as the data show it: active = inhibition mostly above about 36% (no sharp cut-off); inactive = mostly below about 34%.
# Test: NOD1 signaling inhibitors, primary screen, cell-based, luminescence, uHTS (AID 1578);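 also: HEK-293T reporter cells stimulated with the NOD1 agonist gamma-tri-DAP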
# Settings: NOD1-driven NF-kB luciferase reporter cells, at 4 µM, hits give high values
row,Compound,inhibition
1,CCOc1ccc(Nc2nc(NCC(=O)O)nc(N)c2[N+](=O)[O-])cc1,0.9%
2,COc1ccc(S(=O)(=O)C(C#N)c2nc3ccccc3nc2N2CCCC(C)C2)cc1 (stereo unspecified),-10.7%
3,Cn1ncc(N=Cc2ccccc2)c1C(N)=O,-13.3%
4,Fc1ccc(NC(=S)Nc2ccc(F)c(Cl)c2)cc1Cl,74.1% (active)
5,CCn1c(C)c(C(C)=O)cc(C#N)c1=O,-4.6%
6,CC(C)N(CCCNC(=O)c1ccc(CS(=O)(=O)c2c(Cl)cccc2Cl)o1)Cc1ccccc1,-4.4%
7,O=C(Nc1nc2c(F)cccc2s1)c1ccc([N+](=O)[O-])o1,7.3%
8,Cc1ccc(C(=O)N(CC(=O)NC2CCCCC2)c2ccccc2F)s1,-27%
9,CCCC(C)NC(=O)/C=C/c1cccc([N+](=O)[O-])c1 (stereo unspecified),-26.2%
10,Cc1ccccc1-n1nc2c(c1NC(=O)C(C)C)CS(=O)(=O)C2,-6.5%
11,COc1ccccc1NC(=O)Cc1coc2cc(C)ccc12,-17.5%
12,CCc1nc(Nc2ccc(OC)c(OC)c2)c2nnn(Cc3ccccc3Cl)c2n1,58.7% (active)
13,CCOC(=O)C1CCCN(C(=O)CCn2nnnc2CN2CCOCC2)C1 (stereo unspecified),-14.8%
14,CC1CCCN(CC(=O)Nc2ccc(S(=O)(=O)N3CCCCCC3)cc2)C1 (stereo unspecified),-8.7%
15,COc1ccc(/C=C2\N=C(SC)N(C)C2=O)cc1,3.7%
16,Clc1ccc(-c2nn3c(-c4ccncc4)nnc3s2)c(Cl)c1,59% (active)
17,Cc1ccccc1C(=O)N/N=C/c1ccc([N+](=O)[O-])s1,11%
18,CCOC(=O)c1c(N)sc(C(=O)Nc2ccccc2)c1C,-18.7%
19,COc1ccc(NCCC(O)c2ccc(Cl)cc2)cc1 (stereo unspecified),-11.5%
20,CC(=O)N1[C@H](Cc2ccccc2)C=C[C@]1(C)C(=O)NCc1ccc(C)o1,99.7% (active)
21,O=C(NCc1nnc(SCC(=O)N2CCCc3ccccc32)o1)c1ccco1,-0.1%
22,O=C(CN1CCCCC1)Nc1nnc(-c2ccccc2)s1,2.9%
23,COc1cc(OC)c(OC)cc1/C=C/c1cc(C(F)(F)F)[nH]c(=O)n1,-1%
24,CCOC(=O)C1CCCN(C(=O)CNC(=O)Cn2ccc3ccccc3c2=O)C1 (stereo unspecified),-4.8%
25,Cc1ccc(S(=O)(=O)CC(=O)Nc2cc(C)on2)cc1,24.4%
26,CC(/C=N/n1cnnc1)=C\c1ccccc1,-1%
